# NPC1 prom act: qHTS Assay for NPC1 Promoter Activators. hit rate 2.4% among 320,000. Huh7 NPC1 promoter luciferase reporter, 24 h. Potency, µM (series often up to 9.22 µM), for the others: at the top dose activation, actives largely listed as activators. AID 485313, 2010; note: % of control where 0% means no effect; nearly all actives have a fitted effect of over 60% in size
#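 Huh7 reporter cells (NPC1 promoter driving luciferase) are dosed with compound for 24 h at 37 °C, 5% CO2; luciferase detection reagent is then added and luminescence measured after 10 min at ambient temperature.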
# Rab9 promoter act: qHTS Assay for Rab9 Promoter Activators; Huh7 Rab9 promoter-luciferase reporter, luminescence, 24 h; Potency, µM (doses to about 9.22 µM), for inactives: at the highest dose activation, negative = inhibition, hits mostly activators; hit rate 2.8% among 320,000; AID 485297, 2010; note: % of control where 0% means no effect; nearly all actives have a fitted effect of over 60% in size
#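 Promoter activation is measured as luciferase luminescence in Huh7 cells stably transfected with a Rab9 promoter–luciferase construct, following 24 h compound exposure at 37 °C and 10 min reagent incubation at ambient temperature.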
# SMN2 splice up: qHTS Assay for Enhancers of SMN2 Splice Variant Expression; HEK293 SMN2-luciferase splicing reporter, luminescence, 30-36 h; Potency, µM (series often up to 46.1 µM), without a hit: at the highest dose activity change, positive = activation, most hits filed as activators; hit rate 2.8% among 210,000; AID 1458, 2008; note: % of control where 0% means no effect; nearly all actives have a fitted effect of over 55% in size
#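 HEK293 cells carry an SMN2 minigene-luciferase reporter in which exon 7 inclusion puts luciferase in frame. Cells were seeded at 2000 cells/well, attached for 10-12 hours, then exposed to compounds for 30-36 hours at 37C before ONE-Glo luminescence.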
# FLuc counter: qHTS profiling assay for firefly luciferase inhibitor/activator using purifed enzyme and Km concentrations of substrates (counterscreen for miR-21 project). Luciferin 4-monooxygenase (Photinus pyralis), P08659. Potency, µM (highest dose often 57.5 µM), inactives show top-dose activity change, negative = inhibition, most hits filed as inhibitors. purified FLuc, Km substrates, luminescence inhibition. hit rate 6.9% among 360,000;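 note: plate controls were vehicle for no effect and reference inhibitor for full effect; nearly all actives have a fitted effect of over 55% in size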
# Target sequence (P08659 whole entry, looked up): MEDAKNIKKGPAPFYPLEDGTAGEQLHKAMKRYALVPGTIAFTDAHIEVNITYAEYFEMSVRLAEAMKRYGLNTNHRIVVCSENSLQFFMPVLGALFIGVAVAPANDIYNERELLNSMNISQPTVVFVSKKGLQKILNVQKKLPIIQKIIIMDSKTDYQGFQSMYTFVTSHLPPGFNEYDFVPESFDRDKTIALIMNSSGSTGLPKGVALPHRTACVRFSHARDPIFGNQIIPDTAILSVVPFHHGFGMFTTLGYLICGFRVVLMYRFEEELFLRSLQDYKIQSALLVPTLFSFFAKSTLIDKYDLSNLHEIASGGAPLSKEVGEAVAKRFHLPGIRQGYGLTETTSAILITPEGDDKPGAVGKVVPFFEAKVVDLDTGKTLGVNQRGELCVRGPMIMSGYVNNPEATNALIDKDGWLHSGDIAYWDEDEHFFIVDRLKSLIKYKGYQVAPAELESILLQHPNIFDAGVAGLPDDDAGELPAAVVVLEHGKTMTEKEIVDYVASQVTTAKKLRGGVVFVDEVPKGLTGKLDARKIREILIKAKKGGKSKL
#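 Purified P. pyralis luciferase, 10 nM final, with Km-level 10 uM D-luciferin and 10 uM ATP in 50 mM Tris acetate pH 7.5, 10 mM Mg acetate, 0.01% Tween-20, 0.05% BSA; 6-point qHTS titration about 60 µM downward; luminescence read.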
# ELG1 DNA repair: qHTS screen for small molecules that inhibit ELG1-dependent DNA repair in human embryonic kidney (HEK293T) cells expressing luciferase-tagged ELG1 | HEK293T ELG1-luciferase reporter, luminescence, 16 h; DNA damage induced by 5-fluorouridine | Potency, µM (titrated, usually from 46.1 µM), for the others: top-dose activity change, negative = inhibition, actives largely listed as inhibitors | hit rate 2.3% among 330,000 | AID 504467, 2011; note: % is set by controls: 0 for no effect and ±100 for the full control effect; nearly all actives have a fitted effect of over 55% in size
#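 Luminescence from the luciferase reporter, measured 30 min after ONE-Glo reagent at room temperature, was the read-out. Beforehand, 2,000 cells per well were exposed for 16 hr at 37 °C to 5-fluorouridine together with compound or vehicle.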
# ELG1 genotoxic: qHTS screen for small molecules that induce genotoxicity in human embryonic kidney (HEK293T) cells expressing luciferase-tagged ELG1 | HEK293T ELG1-luciferase reporter, luminescence, 16 h | Potency, µM (titrated, usually from 46 µM), for inactives: at the highest dose activity change, positive = activation, usual class: activators | hit rate 1.3% among 330,000; note: % of control where 0% means no effect; nearly all actives have a fitted effect of over 60% in size
#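 HEK293T cells expressing luciferase-tagged ELG1 were exposed to compound or DMSO vehicle for 16 hr at 37 °C and 5% CO2. Luciferase activity was then measured with ONE-Glo after 30 min at room temperature.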
# Numbers without * were called inactive; ? = inconclusive; / = not tested or not shown; ! = a repeat was not active; [ ] = dose if it differs, or a comment. In the library only some 9.4% were active in any assay of this set; here they are far more common. Calls come from the whole dose curve; as a rule, active = well fitted curve in the direction sought with a large enough effect; inconclusive = small, poorly fitted or top-dose-only effect, or another doubt; inactive = no such curve, though single readings can be large; an effect the other way counts as inactive or inconclusive. Potency is the fitted concentration of half-maximal effect.
SMILES,NPC1 prom act,Rab9 promoter act,SMN2 splice up,FLuc counter,ELG1 DNA repair,ELG1 genotoxic
CCCCC(=O)N/N=C/c1ccc(Sc2cccc3cccnc23)o1,0.4%,0.8%,24.7%,?,?,-5.2%
CCCOC(=O)c1ccc(NC(=O)COC)cc1,2.3%,6.4%,0.5%,?,?,?
O=C(Nc1ccc2nsnc2c1)C1CC1,-2.0%,0.7%,/,-11.4%,-20.7%,-0.8%
Cc1ccc(Nc2nnc(SCC(=O)Nc3ccc(S(=O)(=O)N4CCOCC4)cc3)s2)cc1,7.2%,19.2%,5.7%,3.01µM*,-1.8%,?
Cn1cccc1C(=O)/C(C#N)=C/c1ccc(F)cc1,1.9%,-3.7%,/,6.75µM*,3.3%,0.7%
NC(=O)c1ccc(N2CCCCCC2)c([N+](=O)[O-])c1,-3.1%,-7.7%,-31.2%,-17.4%,6.8%,3.8%
O=C1c2ccccc2C(=O)N1CCSc1nncs1,-2.5%,-4.1%,-5.0%,-11.9%,1.6%,4.6%
Cn1c(=O)c(=O)n(C)c2cc(NS(=O)(=O)c3ccc(Br)cc3)c(Cl)cc21,/,/,16.4%,?,/,/
CCOC(=O)c1cnn(-c2ccccn2)c1N,3.98µM*,3.98µM*,/,21.3µM*,?,?
COC(=O)c1ccc(O)cc1,-3.7%,-1.8%,/,9.0%,2.0%,-6.3%
Oc1ccccc1-c1cc(-c2ccco2)[nH]n1,-2.3%,15.2%,?,9.53µM*,?,5.8µM*
Cc1ccc(S(=O)(=O)N2CCCCC2)cc1C(=O)NCCC1=CCCCC1,7.2%,-3.2%,/,0.4%,0.7%,-2.5%
COc1ccccc1C(=O)Nc1cccc(C(=O)c2ccccc2)c1,-2.4%,0.8%,/,16.9µM*,-12.7%,2.3%
CCOC(=O)c1ccc(NC(=O)CC2C(=O)N(c3cccc(C)c3)C(=O)N2CCOC)cc1 (stereo not drawn),/,/,10.9%,-2.9%,/,/
CCc1ccc(C(=O)Nc2cc(C)ccc2F)s1,0.1%,23.4%,?,19µM*,?,21.5%
CCOC(=O)C1CCN(c2ncnc3c2oc2ccccc23)CC1,-2.3%,7.5%,-34.4%,-13.5%,?,-3.2%
CCOC(=O)c1sc(NC(=O)c2ccc3ncsc3c2)nc1C,-33.5%,-37.3%,2.82µM*,0.953µM*,?,2.31µM*
Cc1ccc(NC(=O)Nc2c(C)n(C)n(-c3ccccc3)c2=O)c(Cl)c1,/,/,-4.5%,-3.5%,/,/
CCn1nc(C)c2c(-c3ccccc3)cc(=O)n(C(C)C(=O)Nc3cccc(F)c3)c21 (stereo not drawn),/,/,/,3.8%,/,/
O=C(c1ccccc1)c1cccc(NC(=O)c2ccc(Br)o2)c1,2.5%,?,4.4%,23.9µM*,-16.8%,4.0%
CCc1ccccc1NC(=O)C1CCN(c2nn3c(=O)cc(C)nc3s2)CC1,/,/,8.7%,-7.0%,/,/
C/C=C/c1ccc(OC)cc1,/,/,6.5%,/,/,/
CCOC(=O)c1cnn(-c2ncnc3c2oc2ccccc23)c1N,1.26µM*,1.12µM*,10µM*,1.07µM*,?,1.64µM*
Cc1ccc(N/N=C2\CS(=O)(=O)N(C)c3ccsc32)cc1,3.55µM*,?,0.891µM*,12µM*,?,16.5%
Cn1c(SCC(=O)N/N=C/c2cc([N+](=O)[O-])ccc2O)nnc1-c1ccccc1,-2.4%,-2.0%,/,-2.2%,9.2µM*,5.2%
SMILES,NPC1 prom act,Rab9 promoter act,SMN2 splice up,FLuc counter,ELG1 DNA repair,ELG1 genotoxic
COc1ncnc2c1oc1ccccc12,-1.7%,-3.6%,/,12µM*,?,?
Oc1ccc(Cl)cc1-c1cc(-c2ccccc2Cl)[nH]n1,-9.4%,-1.0%,?,?,-16.3%,12.7%
CC1CCCN(C(=O)COC(=O)c2n[nH]c3ccccc23)C1 (stereo not drawn),?,?,25.5%,16.9µM*,?,23.1µM*
O=C(CCSc1ccccn1)c1ccccc1,-1.4%,-1.6%,2.7%,6.01µM*,-1.1%,-1.6%
C=CCNc1ncnc2c1[nH]c1ccc(C)cc12,?,2.51µM*,2.82µM*,4.26µM*,?,9.2µM*
CCN(CC)C(=O)CSc1nc(N)c2c3c(sc2n1)CC(C)CC3 (stereo not drawn),17.1%,19.0%,9.6%,1.9µM*,?,15.8%
N/C(=N\OC(=O)c1cccc(Br)c1)c1ccncc1,24.6%,20.3%,16.6%,12µM*,?,?
CN(C(=O)C(C)(C)C)C1c2c(ccc3ccccc23)OCC1CO (stereo not drawn),-2.6%,-5.3%,/,3.5%,-10.0%,-3.3%
COc1ccc(Nc2ncc3c(n2)CCN(Cc2cccc(F)c2F)C3)c(OC)c1,/,/,/,3.0%,/,/
O=C(NCc1ccc2c(c1)OCO2)Nc1ccc(Cl)cc1,25.8%,25.1%,/,4.3%,?,?
Cc1cc(C)n(CCc2nc(-c3ccc(F)cc3)cs2)n1,-1.3%,5.8%,/,-18.9%,?,-2.3%
COc1ccc(-c2cn[nH]c2-c2ccc(OCc3ccccc3)cc2O)cc1OC,-2.5%,-4.1%,/,?,13µM*,-18.9%
CCc1cccc(NC(=O)C(CC)n2nc(C)c3sc4ccccc4c3c2=O)c1 (stereo not drawn),/,/,/,-18.6%,/,/
N/C(=N\OC(=O)c1ccc(Br)o1)c1ccccn1,0.562µM*,2.24µM*,12.6µM*,2.69µM*,?,?
COc1ccc(CNC(=O)c2ccc3c(c2)N(Cc2c(F)cccc2Cl)C(=O)CS3)cc1,/,/,-43.5%,2.6%,/,/
Cc1ccc(NC(=O)c2cncc(Br)c2)nc1,3.16µM*,?,/,?,?,?
Cn1cccc1C(=O)OCc1ccc(C(C)(C)C)cc1,-34.7%,?,/,10.7µM*,?,?
O=C(Cc1ccccc1)Nc1cc(-c2nc3cc(Cl)ccc3o2)ccc1Cl,/,/,?,2.7%,/,/
COC(=O)c1ccc(OCC(=O)c2cccc(OC)c2)cc1,?,?,5.62µM*,23.9µM*,?,?
Cc1ccc(NC(=O)C2CC2c2ccccc2)c([N+](=O)[O-])c1 (stereo not drawn),?,22.2%,/,19µM*,?,?

# Bioassay records: PubChem BioAssay, National Center for Advancing Translational Sciences (NCATS)
